Test results: PubChem BioAssay (EPA / NIEHS)
Results filed as inconclusive are left out. Active and inactive are the calls of the source. How the source made its calls, unless noted: active means hit-call score of the fitted dose curve at least 0.9, where 1 is the maximum; inactive means score below 0.9.

Tests used:
[1] = read-out: solute carrier (SLCO1B1), SLCO1B1 (gene 10599); experiment: LTEA_HepaRG_SLCO1B1: Life Technologies and Expression Analysis (LTEA) Assay for solute carrier (SLCO1B1) using HepaRG (AID 2283530); details: mRNA level, 48 h; actives raise or lower the signal
How it was run: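 HepaRG, serum-free induction medium, 48 h dosing, 8-pt half-log from 100 uM, 0.5% DMSO vehicle, duplicates. Readout: SLCO1B1 mRNA, qRT-PCR, ACTB/GAPDH/POLR2A normalization; up or down fit vs DMSO.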

[2] = read-out: sulfotransferase 2A1 (SULT2A1), SULT2A1 (gene 6822); experiment: LTEA_HepaRG_SULT2A1: Life Technologies and Expression Analysis (LTEA) Assay for sulfotransferase 2A1 (SULT2A1) using HepaRG (AID 2283531); details: mRNA level, 48 h; actives raise or lower the signal
How it was run: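 Transcript levels of SULT2A1, quantified by qRT-PCR and normalized to three housekeeping genes, serve as the readout. Human HepaRG cultures receive test chemicals for 48 h at up to 100 uM in half-log steps, with 0.5% DMSO vehicle.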

[3] = read-out: Transforming Growth Factor (TGFA), TGFA (gene 7039); experiment: LTEA_HepaRG_TGFA: Life Technologies and Expression Analysis (LTEA) Assay for Transforming Growth Factor (TGFA) using HepaRG (AID 2283532); details: mRNA level, 48 h; actives raise or lower the signal
How it was run: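 Differentiated HepaRG cells exposed 48 hours in serum-free induction medium, 0.5% DMSO vehicle, 8-point half-log series from 100 uM, in duplicate. TGFA mRNA by TaqMan qRT-PCR, normalised to ACTB, GAPDH, POLR2A; bidirectional fit versus DMSO.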

[4] = read-out: Transforming Growth Factor (TGFB1), TGFB1 (gene 7040); experiment: LTEA_HepaRG_TGFB1: Life Technologies and Expression Analysis (LTEA) Assay for Transforming Growth Factor (TGFB1) Transporter using HepaRG (AID 2283533); details: mRNA level, 48 h; actives raise or lower the signal
How it was run: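 HepaRG, 48 h post-plating, switched to serum-free induction medium; chemicals 100 uM top, half-log, 8 pts, 0.5% DMSO, dup; 48 h exposure; RNA → Fluidigm TaqMan qRT-PCR; norm ACTB/GAPDH/POLR2A; bidirectional fit vs DMSO.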

TIMP1, TIMP1 (gene 7076) = experiment: LTEA_HepaRG_TIMP1: Life Technologies and Expression Analysis (LTEA) Assay for TIMP1 using HepaRG (AID 2283534); details: mRNA level, 48 h; actives raise or lower the signal;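 further: TaqMan qRT-PCR signal normalized to ACTB GAPDH and POLR2A housekeeping genes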
How it was run: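 Readout is TIMP1 mRNA level measured by qRT-PCR and normalized to three housekeeping genes. Human HepaRG cells were treated for 48 h in duplicate at eight concentrations up to 100 uM (0.5% DMSO); gain or loss fitted against DMSO.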

[5] = read-out: Tumor necrosis factor receptor 1 (TNFRSF1A), TNFRSF1A (gene 7132); experiment: LTEA_HepaRG_TNFRSF1A: Life Technologies and Expression Analysis (LTEA) Assay for Tumor necrosis factor receptor 1 (TNFRSF1A) using HepaRG (AID 2283535); details: mRNA level, 48 h; actives raise or lower the signal
How it was run: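 Read-out is TNFRSF1A transcript level by TaqMan qRT-PCR, normalized to three housekeeping genes, scored as gain or loss of signal versus 0.5% DMSO. Human HepaRG cells received test chemicals for 48 h at up to 100 uM (half-log series).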

[6] = read-out: Thyroid Hormone Responsive (THRSP), THRSP (gene 7069); experiment: LTEA_HepaRG_THRSP: Life Technologies and Expression Analysis (LTEA) Assay for Thyroid Hormone Responsive (THRSP) using HepaRG (AID 2283536); details: mRNA level, 48 h; actives raise or lower the signal
How it was run: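 Differentiated HepaRG cells treated 48 h in serum-free induction medium with 8 half-log concentrations up to 100 uM (0.5% DMSO), duplicates. THRSP mRNA by TaqMan qRT-PCR normalised to ACTB, GAPDH, POLR2A; bidirectional fit versus DMSO.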

[7] = read-out: Cellular tumor antigen p53 (Homo sapiens) (UniProt P04637); experiment: LTEA_HepaRG_TP53: Life Technologies and Expression Analysis (LTEA) Assay for Tumor Protein P53 (TP53) using HepaRG (AID 2283537); details: mRNA level, 48 h; actives raise or lower the signal
How it was run: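 Gain or loss of TP53 mRNA signal is scored relative to 0.5% DMSO after 48 h chemical treatment of HepaRG liver cells, tested in duplicate at eight half-log concentrations up to 100 uM.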

[8] = read-out: UDP glucuronosyltransferase (UGT1A1), UGT1A1 (gene 54658); experiment: LTEA_HepaRG_UGT1A1: Life Technologies and Expression Analysis (LTEA) Assay for UDP glucuronosyltransferase (UGT1A1) using HepaRG (AID 2283538); details: mRNA level, 48 h; actives raise or lower the signal
How it was run: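 Differentiated human HepaRG cells in serum-free induction medium were exposed in duplicate for 48 h to eight half-log concentrations up to 100 uM in 0.5% DMSO. UGT1A1 mRNA was quantified by TaqMan qRT-PCR, normalized to ACTB, GAPDH and POLR2A, and fitted bidirectionally against DMSO.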

[9] = read-out: UDP glucuronosyltransferase (UGT1A6), UGT1A6 (gene 54578); experiment: LTEA_HepaRG_UGT1A6: Life Technologies and Expression Analysis (LTEA) Assay for UDP glucuronosyltransferase (UGT1A6) using HepaRG (AID 2283539); details: mRNA level, 48 h; actives raise or lower the signal
How it was run: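 HepaRG, 48 h post-plating switch to serum-free induction medium; chemical 48 h, 100 uM top, half-log x8, duplicate, 0.5% DMSO. Phenobarbital 1mM induction control. UGT1A6 mRNA by TaqMan qRT-PCR; gain/loss fit vs DMSO.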

[10] = read-out: X-box binding protein 1 (XBP1), XBP1 (gene 7494); experiment: LTEA_HepaRG_XBP1: Life Technologies and Expression Analysis (LTEA) Assay for X-box binding protein 1 (XBP1) using HepaRG (AID 2283540); details: mRNA level, 48 h; actives raise or lower the signal
How it was run: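 Transcript levels of XBP1, measured by qRT-PCR and normalised to three housekeeping genes, were fitted bidirectionally relative to 0.5% DMSO controls. Human HepaRG cells received eight-point half-log dilutions from 100 uM for 48 h.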

[11] = LTEA_HepaRG_LDH_cytotoxicity: Cytotoxicity Assessment in the Life Technologies and Expression Analysis (LTEA) Assay (AID 2283563; active means hit-call score of the fitted dose curve at least 0.9, where 1 is the maximum)
How it was run: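 Cells were thawed and plated for 48 h. Medium was then replaced with serum-free induction medium. Chemicals (8 half-log points, maximum 100 uM, 0.5% DMSO) were added in duplicate for 48 h, after which spent medium was assayed for LDH.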

[12] = TOX21_p53_BLA_p2_viability: Viability Assessment in the Tox21 HCT-116 p53 Agonism Beta-lactamase Assay, Phase 2 (AID 2283591; active means hit-call score of the fitted dose curve at least 0.9, where 1 is the maximum;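 further: compound exposure lasted 16 h at 37 °C; actives lower the ATP signal meaning cytotoxicity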)
How it was run: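 HCT116 p53-bla cells, 4000/well, dosed after 5 h plating (217-fold dilution of DMSO stocks) and incubated 16 h at 37C. Viability taken as cellular ATP by CellTiter-Glo luminescence after 30 min RT; signal loss marks cytotoxicity.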

[13] = TOX21_p53_BLA_p3_viability: Viability Assessment in the Tox21 HCT-116 p53 Agonism Beta-lactamase Assay, Phase 3 (AID 2283593; active means hit-call score of the fitted dose curve at least 0.9, where 1 is the maximum;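 further: cells exposed to compound for 16 h before reading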)
How it was run: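 HCT116 cells, 4000/well, dosed 5 h after plating by pin transfer (217-fold dilution from DMSO stock) and incubated 16 h at 37C, 5% CO2. Viability read as ATP luminescence with CellTiter-Glo after 30 min at room temperature.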

[14] = TOX21_p53_BLA_p5_viability: Viability Assessment in the Tox21 HCT-116 p53 Agonism Beta-lactamase Assay, Phase 5 (AID 2283600; active means hit-call score of the fitted dose curve at least 0.9, where 1 is the maximum)
How it was run: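 4000 cells/well; 5 h pre-incubation; DMSO compounds pin-transferred, 217-fold dilution; 16 h, 37C/5% CO2; CCF4-AM 2 h RT; CellTiter-Glo 30 min RT; luminescence.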

[15] = ATG_XTT_Cytotoxicity: Cytotoxicity Assessment in the Attagene TRANS-FACTORIAL HepG2 Assay (AID 2283584; active means hit-call score of the fitted dose curve at least 0.9, where 1 is the maximum)
How it was run: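 Cells: human HepG2, transiently transfected with MRTU reporter constructs. Exposure 24 h. Readout: XTT, cell number. Baseline/neg ctrl DMSO; loss-of-signal scored.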

[16] = molecular target: Cellular tumor antigen p53 (Homo sapiens) (UniProt P04637); experiment: TOX21_p53_BLA_p3_ratio: Tox21 HCT-116 p53 Agonism Beta-lactamase Assay, Ratio, Phase 3 (AID 2283596; active means hit-call score of the fitted dose curve at least 0.9, where 1 is the maximum)
Cellular tumor antigen p53 (Homo sapiens), sequence (P04637 whole entry, looked up): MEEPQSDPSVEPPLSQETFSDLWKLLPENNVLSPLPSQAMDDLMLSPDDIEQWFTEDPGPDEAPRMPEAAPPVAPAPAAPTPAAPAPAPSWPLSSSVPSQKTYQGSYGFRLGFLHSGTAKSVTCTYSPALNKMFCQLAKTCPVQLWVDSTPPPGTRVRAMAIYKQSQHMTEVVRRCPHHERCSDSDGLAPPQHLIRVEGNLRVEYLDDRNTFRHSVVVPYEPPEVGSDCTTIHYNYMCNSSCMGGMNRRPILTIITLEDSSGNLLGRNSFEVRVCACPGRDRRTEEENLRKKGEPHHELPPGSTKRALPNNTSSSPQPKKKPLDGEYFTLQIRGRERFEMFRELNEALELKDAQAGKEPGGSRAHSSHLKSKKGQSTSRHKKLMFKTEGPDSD
How it was run: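 HCT116 p53-bla cells (4000/well) given compound in DMSO (217-fold dilution) after 5 h, incubated 16 h at 37C. CCF4-AM substrate 2 h at room temperature; 460/530 nm emission ratio, gain fitted against DMSO.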

[17] = TOX21_p53_BLA_p4_viability: Viability Assessment in the Tox21 HCT-116 p53 Agonism Beta-lactamase Assay, Phase 4 (AID 2283597; active means hit-call score of the fitted dose curve at least 0.9, where 1 is the maximum;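 further: hits lower the luminescence signal meaning cytotoxicity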)
How it was run: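 Cells plated, 5 h pre-incubation; DMSO compounds pinned (217-fold dilution); 16 h, 37C/5% CO2; CCF4-AM 2 h RT; CellTiter-Glo 30 min RT; luminescence read.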

[18] = molecular target: Cellular tumor antigen p53 (Homo sapiens) (UniProt P04637); experiment: TOX21_p53_BLA_p5_ratio: Tox21 HCT-116 p53 Agonism Beta-lactamase Assay, Ratio, Phase 5 (AID 2283599; active means hit-call score of the fitted dose curve at least 0.9, where 1 is the maximum)
How it was run: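 HCT-116 p53-bla cells (4000/well) plated 5 h, dosed with compound (217-fold DMSO dilution) for 16 h at 37 C; CCF4-AM substrate 2 h at room temperature. Activity is the 460/530 nm emission ratio (405 nm excitation), fitted in gain-of-signal direction versus DMSO.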

Measured: outcome

CO[C@@H]1COCC[C@@H]1N[C@@H]1CC[C@@](C(=O)N2CCc3ncc(C(F)(F)F)cc3C2)(C(C)C)C1
inactive: [1] | [2] | [3] | [4] | TIMP1, TIMP1 (gene 7076) | [5] | [6] | [7] | [8] | [9] | [10] | [11] | [12] | [13] | [14]

CC(C)c1cccc(C(C)C)c1NC(=O)NS(=O)(=O)c1cc(C(C)(C)O)co1
inactive: [1] | [2] | [3] | [4] | TIMP1, TIMP1 (gene 7076) | [5] | [6] | [7] | [8] | [9] | [10] | [11]

S=c1[nH]c2ccccc2s1
inactive: [1] | [2] | [3] | [4] | TIMP1, TIMP1 (gene 7076) | [5] | [6] | [7] | [8] | [9] | [10] | [11] | [15] | [12] | [13] | [16] | [17] | [18]

CN(C)CCCN(C)CCCN(C)C
inactive: [1] | [2] | [3] | [4] | TIMP1, TIMP1 (gene 7076) | [5] | [6] | [7] | [8] | [9] | [11] | [15] | [16] | [14]
